# High-throughput results (PubChem)
# Hits are enriched below; roughly 0.93% of the tested compounds scored in any of these assays.
# CDC25B CDK2 inh = primary biochemical HTRF screen for blockers of M-phase inducer phosphatase 2 binding to CDK2/cyclin A. P30305+P24941. HTRF CDC25B-CDK2/CyclinA binding, anti-His/anti-Flag; hits give high values. z-score (concentration not given with the values). actives 0.72% (n = 94,000); in the data active = z-score above about 3.2
# HIV TAR-Tat = TAR RNA-Tat peptide displacers, HIV-1, primary screen, biochemical, FRET, FAM/TAMRA-labeled Tat | HIV-1 TAR RNA, Tat peptide displacement FRET; hits give high values | z-score (test concentration not listed) | actives 0.6% (n = 100,000); active = z-score of 3 or more in at least 2 runs
# An asterisk follows results filed as active; x = no result shown.
SMILES,CDC25B CDK2 inh,HIV TAR-Tat
Cc1ccc2oc(-c3cccc(NC(=O)c4sc5ccccc5c4Cl)c3C)nc2c1,-2.9,x
Cc1c(C(=O)N2CCN(c3ccccc3)CC2)sc2ncnc(N3CCN(c4ccccn4)CC3)c12,-1.7,1.2
CCN1/C(=C/C2=CC(=O)CC(C)(C)C2)Sc2ccccc21,-2.1,-15
CC1(C(=O)NC2CCCCC2)Cn2c(cc3occc32)C(=O)N1C1CCCCC1 (configuration not stated),x,2.2
O=c1cc(-c2ccccc2)[nH]c(=S)[nH]1,-1.1,x
COc1ccc(NC(=O)C(C)Sc2nnc(Cc3c(C)nc4c(C)cccn4c3=O)n2C)cc1 (configuration not stated),7.2*,-0.94
O=c1c(-c2cc(O)c(O)c(O)c2)coc2cc(O)c(O)c(O)c12,x,26*
CC(C)CCCC(C)NC(=O)Cn1cnc2c1c(=O)n(C)c(=O)n2C (configuration not stated),-0.69,0.63
Cc1ccnc(Nc2nc(-c3ccc(O)c(O)c3)cs2)c1,-1.2,10*
CCSc1ncc2c(=O)n(CC(=O)NC3CCCC3)cnc2n1,x,0.72
O=C(CCc1nc2sc3c(c2c(=O)[nH]1)CCCCC3)N1CCN(c2ccc(F)cc2)CC1,x,-0.48
CCOc1ccc(-n2c(N)c(C(=O)Nc3ccc(F)cc3)sc2=S)cc1,x,0.96
Cc1nc(CNC(=O)c2oc3ccc(Cl)cc3c2C)cs1,-0.99,1.8
N#Cc1c(-c2cccnc2)cc(-c2ccc(F)cc2)nc1N,-2.4,0.76
c1ccc2c(-c3ccncc3)c[nH]c2c1,x,0.71
CCOC(=O)C1=C(C)NC2=C(C(=O)C(C(=O)OC)C(C)C2)C1c1cccc2ccccc12 (configuration not stated),-0.57,2.8
Cc1nnc(Oc2cncc(Cl)c2)c2ccccc12,x,1
Cc1c(NC(=O)NCCCN2CCOCC2)sc2nc3n(c(=O)c12)CCC(C)CC3 (configuration not stated),10*,0.6
N#CC1=C2SCN(c3ccccc3F)CN2C(=O)CC1c1c(F)cccc1Cl (configuration not stated),-1.1,-2
COC(=O)c1cscc1OC(=O)c1ccc(C(F)(F)F)cc1,17*,x
CCC(C(=O)Nc1cccc(F)c1)n1nc(C)c2sc3ccccc3c2c1=O (configuration not stated),-1.5,2.6
O=C(O)c1cc2ccccc2nc1-c1ccco1,0.87,35*
CCSc1nc2ccc(NC(=O)c3sc4nc(-c5ccncc5)ccc4c3N)cc2s1,-0.72,1.6
Nc1cc(=O)[nH]c(SCc2nc(-c3cccs3)no2)n1,-1.7,-0.5
O=C(O[C@@H]1Cc2c(O)cc(O)cc2O[C@@H]1c1cc(O)c(O)c(O)c1)c1cc(O)c(O)c(O)c1,x,25*
SMILES,CDC25B CDK2 inh,HIV TAR-Tat
O=C(NCc1ccco1)C1CCCN(S(=O)(=O)c2ccc(-c3ccc(=O)[nH]n3)s2)C1 (configuration not stated),x,-0.35
O=C(Nc1ccc2c(c1)OCCO2)C1CCN(S(=O)(=O)c2ccc3[nH]c(=O)ccc3c2)CC1,x,1.2
COc1cccc(/C=C/c2nc(C#N)c(NCCN(C)C)o2)c1,-2.7,1.9
COc1cccc2c1Oc1ncccc1NC2,8.6*,0.72
O=S(=O)(O)c1cc[n+]([O-])cc1,4.4*,x
COC(=O)C1Cc2cc(OC)c(OC)cc2C(Cc2ccc(OC)c(OC)c2)=N1 (configuration not stated),8.9*,-0.5
Cc1nc2c3cccnc3nn2c(C)c1CCC(=O)Nc1ccc2c(c1)OCO2,-1.9,2.1
CSc1ccccc1C(=O)c1ccccc1C(=O)O,-1.5,x
COc1ccc(NS(=O)(=O)c2cc(-c3cc(C)no3)ccc2C(C)C)cc1OC,x,0.46
Oc1ccc(Cl)cc1C=Nc1ccc2cn[nH]c2c1,9.1*,x
CC(C)CNC(=O)Nc1ccc2sc(NS(=O)(=O)c3ccccc3)nc2c1,x,1.7
Cn1c(C(=O)Nc2ccc(Oc3ccccc3)cc2)cc2c(=O)n3ccccc3nc21,x,1.2
CCCCN(CC)CCNC(=O)c1nn(C)c2c1CS(=O)(=O)c1ccccc1-2,0.55,0.79
COc1cc2c(cc1OC)C(C)N(C(=O)c1ccccc1)CC2 (configuration not stated),-1.2,x
CN(C)[C@@H]1C(=O)C(C(=O)NCN2CCCC2)=C(O)[C@@]2(O)C(=O)C3=C(O)c4c(O)cccc4[C@@](C)(O)C3CC12 (some centres not stated),x,14*
O=c1c2c(nc3cc(-c4ccco4)[nH]n13)CSC2,19*,x
COC(=O)c1ccc(CSc2nc(-c3cccs3)nc3c2c(=O)n(C)c(=O)n3C)o1,-1.1,x
CN1CCN(c2cc(N3CCCCC3)c3c4c(onc24)-c2ccccc2C3=O)CC1,5.6*,-6
CCN(CC)CCNc1cc(C)nc2cc(-c3ccc(OC)c(OC)c3)nn12,1.7,4*
C=CCNC(=O)Nc1ccc2snnc2c1,10*,2.1
COC(=O)c1ccc(CN2CC(=O)N3CCCC3C2=O)cc1 (configuration not stated),-0.03,0.99
COc1cccc2c1Oc1[nH]c(-c3ccc(C(=O)O)cc3)nc(=S)c1C2,2.7,33*
CCSc1nc2c(c(=O)[nH]1)C(c1ccc(O)c(O)c1)CC(=O)N2 (configuration not stated),14*,22*
O=c1[nH]cnc2nn(-c3ccccc3)cc12,1.2,4*
O=C(O)Cn1ncc2c1-c1ccoc1CC2,11*,0.9
SMILES,CDC25B CDK2 inh,HIV TAR-Tat
O=c1cc(-c2ccc(O)c(O)c2)oc2cc(O)c([C@@H]3O[C@H](CO)[C@@H](O)[C@H](O)[C@H]3O)c(O)c12,x,26*
CC(C)(C)c1ccc(C(O)CCCN2CCC(C(O)(c3ccccc3)c3ccccc3)CC2)cc1 (configuration not stated),-0.98,x
CCOC(=O)CSc1nnc(NCC(=O)OC)c(=O)[nH]1,4.2*,x
Cc1[nH]nc(N)c1Br,-1.2,x
CN1CCN(c2cc(NCCO)c3c4c(onc24)-c2ccccc2C3=O)CC1,0.56,9*
C[C@@H]1O[C@@H](OC2O[C@@H](COc3cc(O)c4c(=O)cc(-c5ccc(O)cc5)oc4c3)[C@@H](O)[C@@H](O)[C@@H]2O)[C@H](O)[C@H](O)[C@H]1O (some centres not stated),x,1.2
Cc1ccc(C(=O)CSc2n[nH]c(-c3ccco3)n2)cc1C,-4.1,15*
O=C1c2ccccc2C(=O)c2c(O)c(O)cc(O)c21,x,3.5
C=CCSc1nc2c(c(=O)[nH]1)C(c1cc(F)cc(F)c1)CC(=O)N2 (configuration not stated),-1.4,-0.27
O=C1c2cccc(O)c2C(=O)c2c(O)cc(CO)cc21,x,6.2*
COc1cc(C2C3=C(Nc4nc(N)[nH]c(=O)c42)c2ccccc2C3=O)ccc1O (configuration not stated),2.7,5.6*
COc1ccc(NC(=O)N2c3cc(C)c(C)cc3C(C)=CC2(C)C)cc1OC,-1.3,-5.2
O=C(Cn1c(=O)oc2cc(S(=O)(=O)N3CCCC3)ccc21)N1CCN(c2ccccc2F)CC1,x,1.2
O=C(NO)C12CCC(CC1)C2,-1.2,x
Cc1ccc(Cn2c(CO)cnc2SCc2cccc(Cl)c2)cc1,x,1.3
O=c1c(NCCc2ccc(Cl)cc2)c(-c2ccc(Cl)cc2)c1=O,x,-1.6
O=C1CC(c2ccco2)CC2=C1C(c1ccccc1)C1=C(N2)c2ccccc2C1=O (configuration not stated),12*,0.01
Cn1c(=O)c2c(-c3ccccc3Br)n(-c3ccccc3N)cc2n(C)c1=O,0.87,2.5
